± gives the standard deviation of the averaged measurements.
Test system: mESC LDLR-Dup GFP reporter (SpCas9 MH-deletion repair)
Assay: fraction of GFP+ cells relative to DMSO control (fold change); higher = more MH-deletion repair to in-frame LDLR (or more editing)
Conditions: 2 µM; 7 days post-transfection

SMILES	fraction of GFP+ cells
Nc1nc(=O)c2c([nH]1)NC[C@H](CNc1ccc(C(=O)N[C@@H](CCC(=O)O)C(=O)O)cc1)N2C=O [Calcium Levofolinate]	1.1 ± 0.47
O=C(NCc1ccccc1)c1csc(Nc2ccncn2)n1 [Thiazovivin]	0.987 ± 0.18
O=C(O)c1ccc2c(c1)nc(Nc1cccc(Cl)c1)c1ccncc12 [Silmitasertib (CX-4945)]	0.655 ± 0.32
N#Cc1c(Oc2ccc(F)c(NC(=O)Cc3cccc(C(F)(F)F)c3)c2)ccc2nc(NC(=O)C3CC3)sc12	0.727 ± 0.25
Cc1cnc(NC(=O)Nc2cc(Br)c(C)cc2OC[C@@H]2CNCCO2)cn1	1.14 ± 0.08
S=P(N1CC1)(N1CC1)N1CC1 [Thiotepa]	0.905 ± 0.27

Source: the supplement of paper PMC8387472
